According to PubChem BioAssay (Tox21):
Results filed as inconclusive are left out. A number with no mark means an inactive call. The source made the active and inactive calls. The call rests on the fitted dose curve; in most records, active means well fitted inhibition curve with a large enough effect in the repeat runs; inconclusive means weak or mixed curves; inactive means flat fitted curve, though single readings scatter.

Each compound was assayed against Voltage-gated inwardly rectifying potassium channel KCNH2 (Homo sapiens) (UniProt Q12809) (assay: Human Ether-a-go-go-Related Gene (hERG) channel small molecule antagonists: fluorescence cell-based qHTS assay (AID 1671200; further: nearly all actives have a fitted effect of over 50% in size)). Details: hERG-U2OS cells, FluxOR thallium flux fluorescence; series mostly up to 76.8 µM; activity change, negative = inhibition: at the top concentration.
Chain of Voltage-gated inwardly rectifying potassium channel KCNH2 (Homo sapiens) (Q12809 whole entry, looked up): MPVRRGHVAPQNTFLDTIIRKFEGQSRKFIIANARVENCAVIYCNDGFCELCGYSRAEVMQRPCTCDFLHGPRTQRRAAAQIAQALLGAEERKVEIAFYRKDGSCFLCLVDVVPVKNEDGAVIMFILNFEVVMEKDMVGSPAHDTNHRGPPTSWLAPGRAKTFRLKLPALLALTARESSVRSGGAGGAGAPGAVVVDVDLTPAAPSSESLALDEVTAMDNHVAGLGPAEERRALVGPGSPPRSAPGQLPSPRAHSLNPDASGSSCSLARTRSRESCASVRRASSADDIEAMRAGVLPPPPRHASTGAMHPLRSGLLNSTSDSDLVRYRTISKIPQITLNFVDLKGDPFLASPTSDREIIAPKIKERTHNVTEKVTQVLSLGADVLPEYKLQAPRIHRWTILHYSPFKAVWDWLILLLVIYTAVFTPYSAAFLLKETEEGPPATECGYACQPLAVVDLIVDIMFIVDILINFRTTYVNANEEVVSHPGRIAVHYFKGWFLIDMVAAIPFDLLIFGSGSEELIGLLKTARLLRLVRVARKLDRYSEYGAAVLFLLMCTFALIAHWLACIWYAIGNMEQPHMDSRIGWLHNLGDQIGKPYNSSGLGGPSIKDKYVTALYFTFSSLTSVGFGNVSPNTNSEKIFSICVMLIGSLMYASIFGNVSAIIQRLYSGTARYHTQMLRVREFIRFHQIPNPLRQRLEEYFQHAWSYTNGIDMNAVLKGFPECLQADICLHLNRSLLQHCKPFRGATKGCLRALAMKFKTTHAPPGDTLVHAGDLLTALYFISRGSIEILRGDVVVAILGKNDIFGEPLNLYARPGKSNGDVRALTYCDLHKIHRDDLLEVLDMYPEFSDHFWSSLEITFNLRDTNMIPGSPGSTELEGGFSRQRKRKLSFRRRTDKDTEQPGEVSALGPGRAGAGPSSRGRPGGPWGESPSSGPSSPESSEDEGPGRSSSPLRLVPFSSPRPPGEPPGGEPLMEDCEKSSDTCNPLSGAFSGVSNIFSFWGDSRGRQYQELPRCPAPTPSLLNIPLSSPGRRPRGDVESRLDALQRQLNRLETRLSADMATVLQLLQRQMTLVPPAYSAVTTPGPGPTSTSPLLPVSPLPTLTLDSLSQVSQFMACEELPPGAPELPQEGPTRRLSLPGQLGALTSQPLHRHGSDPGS
Source text: National Center for Advancing Translational Sciences [NCATS]
U.S. Environmental Protection Agency [EPA]
National Institutes of Environmental Health Sciences [NIEHS]
National Toxicology Program [NTP]
U.S. Food and Drug Administration [FDA]
Mutations in the hERG channel cause Long QT (LQT) syndrome. LQT syndrome is a cardiac disorder which can cause ventricle arrhythmia and sudden death. Additionally, compounds which block the hERG channel can cause acquired LQT syndrome. Several FDA approved drugs have been removed from the market due to their hERG blocking activity. A cell-based hERG channel inhibition assay can be used to screen chemical compounds that inhibit hERG channel. This assay measures hERG channel activity using thallium ions as surrogate ions to measure potassium into the cells.
Tox21 Assay Protocol Summary:
hERG-U2OS cells were resuspended in culture medium and dispensed into 1536-well, black wall/clear-bottom plates at 1000cells/well/3uL using a Multidrop Combi dispenser (Thermo Fisher, Waltham, MA). After plates were incubated at 37 C overnight, 3 uL of Loading Buffer provided by FluxOR II Potassium Ion Channel Assay kit (Thermo, Carlsbad, CA) was added to each well. The assay plates were then incubated at room temperature in the dark for 1h. […] After the assay plates were incubated at room temperature for 10 min, 1 uL of Stimulus Buffer provided by FluxOR II Potassium Ion Channel Assay kit was added into each well and fluorescence intensity (480nm excitation/540nm emission) was continuously measured for 2 min at 1 second intervals using a Functional Drug Screening System (FDSS) 7000EX kinetic plate reader (Hamamatsu, Japan).
On the % scale 0 is the no-effect control and ±100 the full control effect; potency means the concentration at half of the fitted maximal effect.

**Q.** How did the “activity change, negative = inhibition” value turn out when c1ccoc1 was run?
**A.** The value was -0.295%.

**Q.** For OCCCBr, which “activity change, negative = inhibition” value is on record?
**A.** Its value is 2.72%.

**Q.** How did the “activity change, negative = inhibition” value turn out when O=C1c2ccccc2C(=O)C1C(=O)C(c1ccccc1)c1ccccc1 was run?
**A.** The value was -2.63% [at 35.3 µM].

**Q.** For C=CC(=O)NCNC(=O)C=C, which “activity change, negative = inhibition” value is on record?
**A.** The value was 1.73%.

**Q.** With Clc1cccc2ccccc12 as the compound, how does the “activity change, negative = inhibition” value read?
**A.** Its value is -11.5%.

**Q.** C(=NC1CCCCC1)=NC1CCCCC1 was tested. Which Potency did it give?
**A.** The Potency was “inactive”.

**Q.** CC(C)N(C(=O)COc1nnc(C(F)(F)F)s1)c1ccc(F)cc1 was tested. Which “activity change, negative = inhibition” value did it give?
**A.** Its value is -1.69%.

**Q.** Which “activity change, negative = inhibition” value does the source give for O=NN1CCNCC1 here?
**A.** The value was -4.55%.

**Q.** For O=C(Nc1ccccc1)Nc1cnns1, which “activity change, negative = inhibition” value is on record?
**A.** Its value is -7.22%.

**Q.** Which “activity change, negative = inhibition” value does the source give for CC(C)=CCOc1c2occc2cc2ccc(=O)oc12 here?
**A.** The value was -3.88% [at 35.3 µM].

**Q.** For O=[N+]([O-])c1cc(C(F)(F)F)cc([N+](=O)[O-])c1Cl, which “activity change, negative = inhibition” value is on record?
**A.** The value was -23.4%.

**Q.** For CC[C@H]1C[C@H]2[C@@H]3CCC4=CC(=O)CC[C@@H]4[C@H]3CC[C@]2(C)[C@H]1O, which “activity change, negative = inhibition” value is on record?
**A.** Its value is -18.5% [at 35.3 µM].

**Q.** With CNC(C)Cc1ccccc1OC (stereo not given) as the compound, how does the “activity change, negative = inhibition” value read?
**A.** The value was -8.77% [at 35.3 µM].

**Q.** For CC(c1ccc(O)cc1)(c1ccc(O)cc1)c1ccc(O)cc1, which “activity change, negative = inhibition” value is on record?
**A.** The value was -15%.

**Q.** With CCCN(CC1CC1)c1c([N+](=O)[O-])cc(C(F)(F)F)cc1[N+](=O)[O-] as the compound, how does the “activity change, negative = inhibition” value read?
**A.** The value was -9.39%.

**Q.** CO/N=C(/C(=O)OC)c1ccccc1COc1ccccc1C was tested. Which “activity change, negative = inhibition” value did it give?
**A.** The value was -9.89%.

**Q.** How did the “activity change, negative = inhibition” value turn out when N#CCc1ccccc1 was run?
**A.** The value was 0.29%.

**Q.** Which “activity change, negative = inhibition” value does the source give for CCc1ccc(C(=O)NN(C(=O)c2cc(C)cc(C)c2)C(C)(C)C)cc1 here?
**A.** The value was -5.27%.

**Q.** For CCOP(=S)(OCC)SCSCC, which “activity change, negative = inhibition” value is on record?
**A.** Its value is -14.1%.

**Q.** For CCOC(=O)COc1cc(-c2nn(C)c(OC(F)F)c2Cl)c(F)cc1Cl, which Potency is on record?
**A.** Its Potency is 34700 nM (active).

**Q.** Which “activity change, negative = inhibition” value does the source give for CCOc1ccc(C(C)(C)COCc2cccc(Oc3ccccc3)c2)cc1 here?
**A.** Its value is -13.9%.

**Q.** NC(=O)C(Cl)(Cl)Cl was tested. Which “activity change, negative = inhibition” value did it give?
**A.** The value was 7.92%.

**Q.** How did the “activity change, negative = inhibition” value turn out when O=C(NC(=O)c1c(F)cccc1F)Nc1cc(Cl)c(Oc2ncc(C(F)(F)F)cc2Cl)c(Cl)c1 was run?
**A.** The value was -20.7%.

**Q.** Which “activity change, negative = inhibition” value does the source give for CC(C)(C)C(O)C(Oc1ccc(Cl)cc1)n1cncn1 (stereo not given) here?
**A.** Its value is -4.58%.

**Q.** CC(C)(CCl)C(=O)Cl was tested. Which “activity change, negative = inhibition” value did it give?
**A.** The value was 1.9%.

**Q.** With O=C(O)COc1ccc(Cl)cc1 as the compound, how does the “activity change, negative = inhibition” value read?
**A.** Its value is -0.411%.

**Q.** For CCOP(=O)(OCC)O/C(=C/Cl)c1ccc(Cl)cc1Cl, which “activity change, negative = inhibition” value is on record?
**A.** The value was -7.72%.

**Q.** Which “activity change, negative = inhibition” value does the source give for ClP(Cl)(Cl)(Cl)Cl here?
**A.** The value was -7.08%.

**Q.** CCOP(=S)(Oc1ccc([N+](=O)[O-])cc1)c1ccccc1 (stereo not given) was tested. Which Potency did it give?
**A.** Its Potency is 616 nM (active).

**Q.** How did the “activity change, negative = inhibition” value turn out when CNP(=O)(OC)Oc1ccc(C(C)(C)C)cc1Cl (stereo not given) was run?
**A.** The value was 1.53%.

**Q.** Which Potency does the source give for CN1C[C@H](CNC(=O)OCc2ccccc2)C[C@@H]2c3cccc4c3c(cn4C)C[C@H]21 here?
**A.** Its Potency is 3380 nM (active).

**Q.** For CN(N=O)c1ccc([N+](=O)[O-])cc1, which “activity change, negative = inhibition” value is on record?
**A.** The value was 0.903%.

**Q.** With Clc1ccc(C(OCCN2CCCCC2)c2ccccc2)cc1 (stereo not given) as the compound, how does the Potency read?
**A.** The Potency was 601 nM (active).

**Q.** With CCOC(=O)C(Cl)C(C)=O (stereo not given) as the compound, how does the “activity change, negative = inhibition” value read?
**A.** Its value is 3.66%.

**Q.** With C=CCN1CC[C@]23c4c5ccc(O)c4O[C@H]2C(=O)CC[C@@]3(O)[C@H]1C5 as the compound, how does the “activity change, negative = inhibition” value read?
**A.** The value was -11.6% [at 35.3 µM].

**Q.** Cc1ccccc1C(=O)Nc1cccc(OC(C)C)c1 was tested. Which “activity change, negative = inhibition” value did it give?
**A.** Its value is 0.744%.

**Q.** For O=[N+]([O-])c1ccccc1CCl, which “activity change, negative = inhibition” value is on record?
**A.** Its value is 1.26%.

**Q.** How did the “activity change, negative = inhibition” value turn out when CCCCC(O)(Cn1cncn1)c1ccc(Cl)cc1Cl (stereo not given) was run?
**A.** The value was -17.8%.

**Q.** CCCCCCCCCCOC(=O)c1ccccc1C(=O)OCCCCCCCCCC was tested. Which “activity change, negative = inhibition” value did it give?
**A.** The value was 1.09%.

**Q.** O=C(CCl)c1ccc(Cl)cc1Cl was tested. Which “activity change, negative = inhibition” value did it give?
**A.** Its value is -19.4%.
